# Bioassay records: PubChem, Center for Chemical Genomics, University of Michigan
# The entries come from a sample that favours hits as a whole.
# Dicer processing: human Dicer pre-microRNA cleavage inhibition; Q9UPY3; cat-ELCCA pre-miR-21 Dicer processing, chemiluminescence; active compounds read high; 6% of 47,000 active; z-score at 25 µM; in the data active = z-score above about 3, passing the limit was not always enough;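 also: plate controls were vehicle for no effect and no enzyme for full effect; higher signal means more uncleaved substrate so more Dicer inhibition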
# * = called active by the depositor.
SMILES,Dicer processing
OC(c1ccc(-c2ccc(C(O)(C(F)(F)F)C(F)(F)F)cc2)cc1)(C(F)(F)F)C(F)(F)F,0.62
O=C(NCc1ccc2c(c1)OCO2)NC1CCCCC1,2.8
O=C(Nc1cc(-c2nc3cc(Cl)ccc3o2)ccc1Cl)c1ccco1,1.2
CCOC(=O)c1sc2nc(C(C)=O)ccc2c1N,-0.96
CC(=O)n1nc(C)c(Sc2nnnn2-c2ccccc2)c1C,-1.2
COc1ccc(-c2nc3n(n2)C(c2ccc(OC)c(OC)c2)C2=C(CCCC2=O)N3)cc1OC (stereo not given),-0.72
O=c1[nH]ccn(-c2cccc(C(F)(F)F)c2)c1=O,-0.45
CCOC(=O)c1c(Cl)c(C(C)(C)C)[nH]c(=O)c1C#N,0.03
NCCCNS(=O)(=O)c1cc(C(F)(F)F)cc(C(F)(F)F)c1,0.45
COC(=O)C1=C(C)NC2=C(C(=O)CC(C)(C)C2)C1c1ccc2c(c1)CCC(C)(C)O2 (stereo not given),1.8
CCOC(=O)c1c(C)n(C)c2ccc(OCC(O)Cn3nnc4ccccc43)cc12 (stereo not given),-0.04
CCc1ccn2cc(-c3ccc(C)cc3)nc2c1,1.6
Cc1cc(C(=O)N/N=C/C(C)(C)C)nn1-c1ccc(C(C)C)cc1,0.02
O=[N+]([O-])c1ccc(NS(=O)(=O)c2ccc(-c3ccc(S(=O)(=O)Nc4ccc([N+](=O)[O-])cc4)s3)s2)cc1,5.3*
Cc1c(CNC(=O)c2cnn3c2NC(c2ccc(Br)cc2)CC3C(F)(F)F)cnn1C (stereo not given),0.01
Cc1noc(/C=C/c2ccc(N3CCCC3)cc2)c1[N+](=O)[O-],3.3*
O=C(O)c1ccc(-c2ccc(Cl)cc2)o1,-0.52
Cc1ccc(/C(C#N)=C2C=C(Cl)/C(=N/O)C=C\2Cl)cc1,3.8*
Clc1ccc(CN2CCN(C3CCCCC3)CC2)cc1,-2.5
COc1ccc(C2C3C(=O)NC(=O)C3ON2c2ccccc2)cc1 (stereo not given),-0.09
CCN(CC)CCSc1nc(O)c(C(C)C)c(=O)[nH]1,4.2*
O=[N+]([O-])/C=C/c1ccc(/C=C/[N+](=O)[O-])cc1,1.3
CN(C)CCCNCc1cccn1C,3.1*
CC1(C)COC(c2ccccc2COC(=O)c2ccc(C(C)(C)C)cc2)=N1,-0.15
CC(C)(C)OC(=O)N[C@@H](Cc1ccccc1)C(=O)OCc1ccc(CC(=O)O)cc1,0.83
SMILES,Dicer processing
COC(=O)C1=C(C(=O)OC)SC(=C2C(=S)C(C)(C)N(C(=O)C(C)C)c3cc(C)ccc32)S1,2.2
Cc1ccc(-n2nnnc2SCc2c(F)cccc2Cl)c(C)c1,0.41
Cc1nn(C)c(Cl)c1S(=O)(=O)Nc1ccc(Oc2ccc(F)cc2)cc1,3.2*
Cc1cc(C)nc(N2N=C(CSc3nnc(C)s3)CC2=O)n1,-1.1
O=C(O)Cn1cc(Cl)c([N+](=O)[O-])n1,0.68
Clc1ccccc1Cn1nnc2c(N3CCCCC3)ncnc21,-0.54
Cc1cc(C)c2c(N)c(C(=O)NCc3ccco3)sc2n1,-1.8
CCOC(=O)Oc1ccc2c(c1)C(C)=CC(C)(C)N2,0.43
Cn1c(-c2ccccc2)cnc1NCc1cccc(Br)c1,4.4*
O=C1S/C(=C\c2ccc(F)cc2)C(=O)N1c1ccccc1,1.3
COc1ccc(OC)c(SCC(=O)O)c1,-1.8
CN(NS(=O)(=O)c1ccc(Cl)c(Cl)c1)c1cccc(F)c1C#N,3.6*
CC(C)(C)OC(=O)Nc1ccc(C(C)(C)C)cc1,0.26
CCn1c(NCCCO)nc2c1c(=O)[nH]c(=O)n2C,0.94
Cc1ccc(-c2noc(CSc3nnc(C)n3-c3ccccc3)n2)cc1,1.1
CCOC(=O)c1cc(-c2ccccc2)sc1NC(=O)CSc1nccn1C,-2.2
CCOC(=O)C1=NN(c2ccc(C)cc2)/C(=C/C2=NCCc3cc(OC)c(OC)cc32)S1,4.4*
Cc1cc(=O)[nH]c(SCCOc2ccc(C(C)(C)C)cc2)n1,0.24
CC1=C(C(=O)OC(C)C)C(c2cccc(O)c2)C2=C(CCCC2=O)N1 (stereo not given),-0.49
Cc1nn(-c2ccccc2)c2c1C(c1ccc(Cl)cc1Cl)C1=C(CC(C)(C)CC1=O)N2 (stereo not given),-1.1
CC1(C(=O)O)NC(c2ccc(O)cc2O)C2C(=O)N(c3ccc(Br)cc3)C(=O)C21 (stereo not given),5*
CCCCCCCC(=O)Nc1nc2c(s1)CCc1cc(OC)ccc1-2,0.09
COc1cc(-n2c(SCC(=O)c3ccc(Cl)cc3)nc3ccccc3c2=O)c(OC)cc1Cl,3.8*
CCOc1ccc(C2C3=C(CCCC3=O)NC3=C2C(=O)CCC3)cc1OCC,-0.83
CCOC(=O)c1cnc(NNS(=O)(=O)c2cc(Cl)ccc2OC)nc1C(F)(F)F,0.57
SMILES,Dicer processing
COc1ccc(C(=O)N2CCSC2=S)cc1OC,3.5*
CN(C)CCCOc1nc2c(c(=O)n(C)c(=O)n2C)n1C,-0.1
CC(C)(C)NS(=O)(=O)NC(C)(C)C,0.81
COc1ccc(-c2cc(=S)sc(N)c2C#N)cc1OC,-2.7
O=C(COc1ccc(C2=Nc3ccccc3SC(c3ccccc3)C2)cc1)Nc1ccccc1 (stereo not given),1.7
COc1ccc(-c2nnc(SCCC(=O)O)o2)cc1,-0.26
Cc1cc2c(cc1C)[n+](C)cn2CC(O)COc1ccccc1C (stereo not given),0.08
O=C1NC2=C(C(=O)c3ccccc32)C(c2ccc(Cl)cc2)S1 (stereo not given),0.55
